# Assay outcomes (PubChem)
# SW480 rereplic – DNA re-replication induction in SW480 cells | SW480 DNA re-replication, Hoechst DNA content imaging, 48 h | Potency, µM (titrated, usually from 46.1 µM), for the others: top-dose re-replication activation, hits mostly activators | 340,000 tested, 1.8% active | AID 624297; further: % of control where 0% means no effect; nearly all actives have a fitted effect of over 55% in size
#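 Readout is total intensity of Hoechst-stained nuclei, excited at 405 nm and collected at 500-530 nm. Compound treatment lasted 48 hr at 37 C in 5% CO2 before staining.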
# 12-LOX inh – blocks human arachidonate 12S-lipoxygenase; P18054; 580,000 tested, 1.1% active; Potency, µM (highest dose often 108 µM), for inactives: at the highest dose activity change, negative = inhibition, usual class: inhibitors; purified 12hLO, xylenol orange hydroperoxide absorbance; further: on the % scale 0 is the no-effect control and ±100 the full control effect
# Target sequence (P18054 whole entry, looked up): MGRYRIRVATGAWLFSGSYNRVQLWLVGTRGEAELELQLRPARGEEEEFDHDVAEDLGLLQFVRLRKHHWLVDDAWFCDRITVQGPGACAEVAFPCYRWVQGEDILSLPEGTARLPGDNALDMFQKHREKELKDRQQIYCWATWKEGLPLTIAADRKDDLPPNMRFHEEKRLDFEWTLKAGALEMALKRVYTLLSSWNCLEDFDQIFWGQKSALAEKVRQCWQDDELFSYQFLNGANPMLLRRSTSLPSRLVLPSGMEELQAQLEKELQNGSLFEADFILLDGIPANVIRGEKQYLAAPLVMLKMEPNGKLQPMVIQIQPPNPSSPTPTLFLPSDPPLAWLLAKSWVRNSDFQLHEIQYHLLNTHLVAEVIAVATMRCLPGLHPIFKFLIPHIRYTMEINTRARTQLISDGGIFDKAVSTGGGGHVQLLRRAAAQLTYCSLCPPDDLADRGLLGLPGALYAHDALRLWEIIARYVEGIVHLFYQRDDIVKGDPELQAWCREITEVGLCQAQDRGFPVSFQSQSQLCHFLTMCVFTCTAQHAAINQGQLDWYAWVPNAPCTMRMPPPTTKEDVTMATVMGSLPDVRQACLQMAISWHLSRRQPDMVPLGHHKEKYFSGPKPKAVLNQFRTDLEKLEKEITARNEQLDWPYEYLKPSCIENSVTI
#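 Purified human 12hLO at 150 nM in 25 mM Hepes, 0.01% Triton X-100, pH 7.0, preincubated 15 min at room temperature with compound. Reaction started with 40 uM arachidonic acid, 30 min at room temperature. Hydroperoxide measured by Fe-xylenol orange, 573/405 nm absorbance ratio.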
# PINK1 modulator – changes PINK1 expression | PINK1 immunofluorescence, high-content cytometry, 24 h | Potency, µM (top dose mostly 76.6 µM), inactives show at the top dose activation (PINK1 increase), actives largely listed as activators | 410,000 tested, 0.2% active | AID 624263; active means well fitted activation curve with a large enough effect; inconclusive means small, poorly fitted or top-dose-only effect; cell line not stated here; further: % of control where 0% means no effect; nearly all actives have a fitted effect of over 65% in size
#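 Stable cell line treated 24 h with compounds at 5 concentrations (CCCP controls), then fixed and immunostained for PINK1 plus nuclear and cell stains; PINK1 immunofluorescence quantified by laser-scanning microplate cytometry.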
# MCF10A rerep – induces DNA re-replication in MCF 10a normal breast cells; MCF 10A DNA re-replication, Hoechst nuclear intensity, 48 h; Potency, µM (doses to about 46.1 µM), for the others: top-dose activity, positive = re-replication, hits mostly activators; 350,000 tested, 2.9% active; further: % of control where 0% means no effect; nearly all actives have a fitted effect of over 50% in size
# KB-3-1 cytotox – KB-3-1 parental cell cytotoxicity. Potency, µM (top dose mostly 46.1 µM), hits mostly cytotoxic. 400,000 tested, 1.4% active. KB-3-1 viability, CellTiter-Glo ATP luminescence, 72 h; further: on the % scale 0 is the no-effect control and ±100 the full control effect; nearly all actives have a fitted effect of over 60% in size
#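 KB-3-1 parental drug-naive adenocarcinoma cells in DMEM/10% FBS, incubated 72 h at 37 C with pin-transferred compounds across a concentration series. Viability by CellTiter-Glo luminescence; concentration-response curves fitted after normalization.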
# KB-V1 cytotox – kills drug-selected multidrug resistant KB-V1 cells | KB-V1 MDR cells viability, CellTiter-Glo, 72 h | Potency, µM (highest dose often 46.1 µM), hits mostly cytotoxic | 400,000 tested, 3.4% active | AID 1347076; further: on the % scale 0 is the no-effect control and ±100 the full control effect; nearly all actives have a fitted effect of over 60% in size
#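 Luminescent ATP read-out (CellTiter-Glo, 10 min) measures survival of drug-selected KB-V1 MDR cells after 72 h, 37 degrees C compound exposure. Medium: phenol-red-free DMEM, 10% FBS. Values from fitted concentration-response curves.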
# * hit, by the source's call; i = inactive; ? = inconclusive; . = no result given; [ ] = another dose, or the depositor's remark. Most compounds without a hit are left out; they make up all but 5.8% or so of the library. Unless noted, the call rests on the fitted dose curve; in most records, active means well fitted curve in the direction sought with a large enough effect; inconclusive means small, poorly fitted or top-dose-only effect, or another doubt; inactive means no such curve, though single readings can be large; an effect the other way counts as inactive or inconclusive. Potency means the concentration at half of the fitted maximal effect.
SMILES,SW480 rereplic,12-LOX inh,PINK1 modulator,MCF10A rerep,KB-3-1 cytotox,KB-V1 cytotox
Cc1cccc(NC2=C(NC(=O)c3ccccc3)C(=O)c3ccccc3C2=O)c1,18µM*,14µM*,2%,?,i,15µM*
Cc1cccc(-c2nc(Nc3ccc(N4CCOCC4)cc3)c3ccccc3n2)c1,-1%,2%,5%,21µM*,i,?
CCC(C)n1c(=N)c(C(=O)NC2CCCC2)cc2c(=O)n3ccccc3nc21 (stereo unspecified),.,?,1%,.,i,i
N#C/C(=N\Nc1cccc(C(F)(F)F)c1)C(=O)c1ccsc1,-15%,?,11µM*,?,16µM*,3.3µM*
Cc1ccc(C)c(Cn2c(C(C)NC(=O)c3ccc(F)cc3)nc3ccccc32)c1 (stereo unspecified),.,-34%,4%,.,i,i
O=C(CCN1CCN(c2ccccc2)CC1)NNC(=O)c1cccc2ccccc12,-2%,-9%,0%,1%,i,18µM*
Cc1ccc(C2=NN3C(C2)c2ccccc2OC32C(=O)Nc3ccccc32)cc1 (stereo unspecified),6%,?,-1%,?,i,i
C#CCOc1ccc(/C=C(/C#N)c2ccc(F)cc2)cc1OC,.,-19%,.,.,.,.
O=C(CC(CC(=O)c1ccccc1)c1cccs1)c1ccccc1,.,15%,.,.,.,.
CC1CC1c1ccc(/C=C(\C#N)C(=O)Nc2ccc(Cl)cc2Cl)o1 (stereo unspecified),.,-23%,3%,16µM*,i,?
O=C(c1ccccc1)c1ccc(C(=O)N2CCN(c3ccccc3Cl)CC2)cc1,1%,-15%,-2%,8%,i,i
O=c1c2c3c(sc2nc2c4ccccc4c(N4CCCCC4)nn12)CCC3,.,-1%,.,.,.,.
CC(C)NC(=O)CNC(=O)c1cc(-c2ccc(F)cc2)nc2ccccc12,.,-5%,.,.,.,.
CC(NCc1ccc(-c2ccccc2)cc1)C(O)c1ccccc1 (stereo unspecified),4.1µM*,?,-2%,26µM*,i,i
Oc1ccc(C[C@H]2CNC(=S)N2CC2CCCN2C[C@H](Cc2ccc(O)cc2)N2C[C@H](Cc3ccc(O)cc3)N(CC3CCCCC3)C2=S)cc1 (stereo partly specified),?,?,-1%,12µM*,?,i
COc1ccc2nc(NC(=O)c3cc(C)oc3C)sc2c1,-4%,0%,5%,9%,?,?
COc1ccc(CNC(=S)N/N=C/c2ccncc2)cc1,-6%,-24%,2%,?,i,i
Cc1ccc(COc2ccsc2-c2n[nH]c(=S)n2C)cc1,-17%,14µM*,.,0%,i,i
CCCCc1ccc(-c2csc(-c3nc(-c4ccc(CC)cc4)c(C)s3)n2)cc1,.,17%,.,.,.,.
C1CNC(c2nc(CCOCC3CC3)no2)C1 (stereo unspecified),.,50%,.,.,.,.
COc1ccc(COC(=O)c2cc([N+](=O)[O-])ccc2N2CCOCC2)cc1F,?,2%,-2%,21%,0.13µM*,0.073µM*
COCCNC(=O)CSc1cc(C(=O)NC2CC2)c2ccccc2n1,.,-3%,.,.,.,.
COc1cccc(NC2=Nc3cccc4cccc2c34)c1,1%,-19%,0%,0%,i,13µM*
COc1ccccc1CNC(=O)C1(c2ccc(NC(=O)C3CC3)cc2)CCCCC1,.,22%,.,.,.,.
N#C/C(=C\c1ccc(Br)s1)C(=O)N1CCN(c2ccccc2)CC1,0%,-1%,7%,?,i,18µM*
SMILES,SW480 rereplic,12-LOX inh,PINK1 modulator,MCF10A rerep,KB-3-1 cytotox,KB-V1 cytotox
COc1cc2c(cc1OC)CN(C(=O)CCOc1ccccc1C)CC2,?,-2%,7%,?,?,16µM*
CCN(CC)c1ccc(NC(=O)COc2ccccc2C)cc1S(=O)(=O)Nc1ccccc1OC,3%,?,3%,-3%,i,?
Cc1ccc(S(=O)(=O)/N=C2\C=C(Nc3ccc(O)cc3)C(=O)c3ccccc32)cc1,6.3µM*,.,-1%,3.3µM*,4.1µM*,?
Cc1ncc(CO)c(/C=N/Nc2cccc(Cl)n2)c1O,-1%,?,-1%,3%,i,i
Cc1cc(C)c2[nH]c(=O)c(CN(CC3CCCO3)C(=S)NCc3ccco3)cc2c1 (stereo unspecified),-2%,-24%,16%,-1%,i,i
CCc1cc2c(NCC(=O)O)ncnc2s1,-4%,0%,2%,-3%,i,i
Cc1ccc(OCCn2c(Br)nc3c2c(=O)n(C)c(=O)n3C)cc1,-5%,-1%,7%[38.3 µM],-4%,21µM*,?
COc1ccc(CC(=O)Nc2cccc(-c3nnc(-c4ccc(C)cc4)o3)c2)cc1OC,-2%,?,15%[38.3 µM],?,i,4.1µM*
Cc1ccc(C(C)C)c(OCCNC(=S)Nc2cccc3ccccc23)c1,5.6µM*,?,7%[38.3 µM],?,?,i
Cc1cccc(NC(=S)Nc2ccccn2)c1,-5%,28µM*,1%,10%,i,i
CN1CCN(S(=O)(=O)c2ccc(-c3ccc(Cl)cc3)cc2)CC1,-6%,-7%,1%[38.3 µM],?,i,13µM*
CC[C@@H]1C(c2ccc(F)cc2)=NN(c2ccc(Br)cc2)[C@H]1C(=O)N1CCOC1=O,0.58µM*,-4%,6%,16µM*,i,i
COc1ccc(NC(=O)C2Cc3c(-c4cccc(NC(C)=O)c4)ccnc3O2)cc1 (stereo unspecified),.,-2%,11%,.,4.1µM*,?
CN1CCN(S(=O)(=O)c2cccc(C(=O)N(C)CC(=O)Nc3ccc(F)c(F)c3F)c2)CC1,-4%,?,0%,?,i,i
COc1cc2c(cc1OC)CN(c1nc(CN3CCOCC3)nc3sc4c(c13)CCCC4)CC2,8%,12%,1%,18µM*,?,?
CCN(CC)c1ccc(/C=C2\SC(=O)N(C(C)C)C2=O)o1,?,.,?,3.7µM*,?,i
Cc1ccccc1-n1c(SCC(=O)Nc2ccc(Cl)cc2Cl)nc(O)cc1=O,.,6.3µM*,-1%,.,.,.
CC1CCN(c2ccc3nnc(CCC(=O)NC(C)CCc4ccco4)n3n2)CC1 (stereo unspecified),.,7%,.,.,.,.
Cc1ccc(C2CC(=O)C3=C(C2)OC(N)=C(C#N)C3c2ccc(Cl)c(Cl)c2)cc1 (stereo unspecified),.,40µM*,.,.,.,.
COc1cc(NC(=O)N2CCNC2=O)cc(C(=O)Nc2cccc(C(F)(F)F)c2)c1,5.2µM*,-18%,12%,2.1µM*,10µM*,i
